KCNQ2 block: blocks the rat KCNQ2 potassium channel; O88943; CHO-K1 KCNQ2, FluxOR thallium flux, 20 min; active compounds read low; B-score at 10 µM; hit rate 1.1% among 310,000; AID 2156;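 active = fluorescence ratio B-score at most minus 3 library SDs, with starting brightness B-score within 2 library SDs, cut at about -5.5 in these data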
Target sequence (O88943 whole entry, looked up): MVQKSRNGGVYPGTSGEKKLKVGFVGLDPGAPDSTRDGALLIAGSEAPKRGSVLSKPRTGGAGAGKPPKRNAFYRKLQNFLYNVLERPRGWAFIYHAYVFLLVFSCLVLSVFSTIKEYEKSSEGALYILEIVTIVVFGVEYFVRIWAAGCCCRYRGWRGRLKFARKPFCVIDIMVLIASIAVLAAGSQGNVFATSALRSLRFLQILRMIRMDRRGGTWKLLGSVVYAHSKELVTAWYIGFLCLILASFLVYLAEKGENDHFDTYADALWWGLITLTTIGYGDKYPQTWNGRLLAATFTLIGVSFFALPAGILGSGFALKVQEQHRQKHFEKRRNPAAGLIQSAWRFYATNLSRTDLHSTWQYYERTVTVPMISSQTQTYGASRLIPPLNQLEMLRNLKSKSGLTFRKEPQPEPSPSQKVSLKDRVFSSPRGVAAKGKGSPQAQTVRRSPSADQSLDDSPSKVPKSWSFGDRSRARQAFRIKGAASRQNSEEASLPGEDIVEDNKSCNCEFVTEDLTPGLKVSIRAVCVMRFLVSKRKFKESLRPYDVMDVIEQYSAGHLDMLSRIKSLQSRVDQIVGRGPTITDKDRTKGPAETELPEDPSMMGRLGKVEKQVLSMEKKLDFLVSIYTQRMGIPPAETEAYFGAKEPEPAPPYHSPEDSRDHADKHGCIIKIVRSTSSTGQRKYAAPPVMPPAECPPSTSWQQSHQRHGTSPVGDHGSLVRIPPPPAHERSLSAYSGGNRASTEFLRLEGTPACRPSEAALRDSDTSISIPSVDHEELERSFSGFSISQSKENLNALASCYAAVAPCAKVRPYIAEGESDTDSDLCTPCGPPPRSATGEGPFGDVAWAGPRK
KCNQ2 pot: potentiators of rat KCNQ2 potassium channel. O88943. B-score at 10 µM. CHO-K1 KCNQ2, FluxOR thallium flux fluorescence; active compounds read high. hit rate 0.54% among 310,000;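 active = fluorescence ratio B-score at least 3 SD of library B-scores, with initial fluorescence B-score within 3 of them, cut at about 5.3 in these data; same plate scores as AID 2156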;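 also: B-score of peak minus minimum over baseline fluorescence ratio after K+ and Tl+ stimulus; positive B-score means potentiation of KCNQ2 with more thallium influx and brighter signal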
The depositor's hits bear a star; i = inactive; nt = no result given. The list is not random: actives were taken first. Their share in the collection is about 1.6%.

SMILES	KCNQ2 block	KCNQ2 pot
CCOC(=O)C1(CC)NC(c2ccc(OC)cc2OC)C2C(=O)N(C)C(=O)C21 (stereo not drawn)	i	nt
Cc1[nH]n2c(=O)cc(-c3ccc([N+](=O)[O-])cc3)nc2c1-c1ccccc1	i	nt
COc1ccc(S(=O)(=O)N(CC(N)=O)C2CCCCC2)cc1Cl	-5.7*	-5.7
CC(c1ccco1)N(C(=O)c1ccc(Cl)c([N+](=O)[O-])c1)c1ccccn1 (stereo not drawn)	i	nt
CCC(=O)Nc1cccc(NC(=S)NC(=O)c2ccccc2C)c1	i	0.78
COCCCn1c(=O)c2sccc2n(Cc2ccc(C)cc2)c1=O	i	0.81
CCn1c(=NC(=O)CSC(C)=O)sc2cc(F)ccc21	i	1.5
Cc1cc(C)n2nc(NCc3cccc(Br)c3)nc2n1	-6.7*	-6.7
CCS(=O)(=O)N1CCCC(C(=O)NCc2cccc(OC)c2)C1 (stereo not drawn)	i	0.58
COc1ccc(C2c3c(oc4ccccc4c3=O)C(=O)N2CCCN2CCOCC2)cc1 (stereo not drawn)	i	nt
O=C(NCC(c1ccco1)N1CCc2ccccc2C1)c1ccc(Cl)c([N+](=O)[O-])c1 (stereo not drawn)	-5.8*	-5.8
Cc1cccc(-n2c(SCC(N)=O)nc3c(c2=O)C2(CCCC2)Cc2ccccc2-3)c1	-6.8*	-6.8
CSc1ccccc1OCc1cc(C(=O)N2CCc3[nH]cnc3C2c2ccccn2)no1 (stereo not drawn)	i	2.3
CCSc1ncc(/C=N/Nc2ccc(F)cc2)n1C	-8.5*	-8.5
Cn1nc(C(=O)NC2CCCCC2)c2c1-c1ccccc1SC2	i	nt
CN(c1ccc(OCC(=O)NCCc2ccccc2)cc1)S(=O)(=O)c1ccc(Cl)cc1	i	nt
Nc1ccccc1SC1CC(=O)N(Cc2ccccc2)C1=O (stereo not drawn)	i	nt
Cc1cccc(-n2cc(-c3ccccc3)c3c(N4CCOCC4)ncnc32)c1	-6.7*	-6.7
COc1cccc(C(=O)NCC2(c3ccccc3)CCCC2)c1OC	-5.9*	-5.9
O=C(CCN1CCc2ccccc2CC1)c1ccc2c(c1)OCCO2	-5.8*	-5.8
O=C(NCc1ccc2c(c1)OCO2)c1nc(S(=O)(=O)Cc2ccccc2F)ncc1Cl	i	nt
O=C(CN1CCCC1)Nc1ccccc1Sc1ccc(Cl)cc1	i	0.01
CN(c1ccccc1)S(=O)(=O)c1cccc(C(=O)OCC(=O)NCc2ccco2)c1	i	1.3
CC(C)C(NC(=O)c1ccccc1)c1nnc(SCC(=O)NC2CCCC2)n1C (stereo not drawn)	i	0.1
Cc1ccc(C)c(NC(=O)c2cc(C)nc3ccccc23)c1	-5.9*	-5.9
SMILES	KCNQ2 block	KCNQ2 pot
Cc1nnc(SCC(=O)Nc2c(C)n(C)n(-c3ccccc3)c2=O)n1Cc1ccccc1	i	nt
O=C(NCc1ccccc1)C(c1ccccc1)N(Cc1cccs1)C(=O)c1cnccn1 (stereo not drawn)	i	nt
Cc1onc(-c2ccc(Cl)cc2)c1-c1ccnc(SCC(=O)Nc2ccc(C(C)C)cc2)n1	-5.6*	-5.6
CCOC(=O)CCC(=O)NNC(=O)COc1ccc(C(C)C)cc1Br	i	nt
COc1ccc(C(CNC(=O)c2oc3ccc(F)cc3c2C)N2CCCCC2)cc1 (stereo not drawn)	-6.3*	-6.3
Cn1cnc2c(NCc3ccco3)ncnc21	-7*	-7
Cc1cc(/C=C(\C#N)C(=O)NCc2ccco2)c(C)n1-c1cccnc1	i	0.47
CCn1c(CN2CCN(c3ccc(Cl)cc3)CC2)nc2ccccc21	-5.6*	-5.6
Cc1ccc(NC(=O)CSc2nc(NS(=O)(=O)c3ccccc3)cc(=O)[nH]2)cc1	i	0.93
COc1cc(NC(=O)c2ccno2)cc(C(=O)Nc2cccc(C(F)(F)F)c2)c1	i	nt
Cc1cccc(NC(=O)CCNC(=O)c2ccco2)c1C	i	nt
COc1ccc(/C(N)=N/OC(=O)CSc2ccccc2)cc1OC	-6*	-6
COc1ccc(Cl)cc1NC(=O)NC(C)C	i	nt
C[n+]1c2n(c3ccccc31)N=C(c1cc(C(C)(C)C)c(O)c(C(C)(C)C)c1)CS2	-6.6*	-6.6
N#CCc1nn2c(-c3ccccc3)ccnc2c1C#N	i	0.15
CC(=O)N/N=C(\C)C1COc2ccccc2O1 (stereo not drawn)	i	0.18
Cc1ccc(N2C(=O)N(CC(=O)Nc3cc(Cl)ccc3C)C(=O)C2C)cc1 (stereo not drawn)	i	1.4
Cc1c(C(=O)OCc2ccc(F)cc2)sc2nc3n(c(=O)c12)CCC3	i	nt
COc1cccc(OCCCCSc2ncccn2)c1	i	nt
O=C(Cc1ccc(Cl)cc1)NNc1c(F)c(F)cc(F)c1F	i	0.53
CCOc1ccc(CNc2nc3ccccc3n2CCN2CCOCC2)cc1	i	nt
O=C(NC(=S)Nc1ccc(Cl)cc1)c1ccccc1	i	nt
COc1ccccc1C(CNC(=O)C1CC(=O)N(Cc2ccc(C)cc2)C1)N1CCCC1 (stereo not drawn)	i	nt
Cc1cc(=O)[nH]c(-n2ncc(C#N)c2N)n1	i	1.3
Cc1nc(NCCCO)c(C#N)c2c1COC(C)(C)C2	i	nt
SMILES	KCNQ2 block	KCNQ2 pot
O=C(NC(=S)NCC1CCCO1)c1ccc([N+](=O)[O-])cc1 (stereo not drawn)	i	0.68
CCN1CCN(S(=O)(=O)c2ccc(Cl)c(C(=O)N(C)Cc3ccc(F)cc3)c2)CC1	i	0.54
CSc1nnc(NC(=O)c2cc(=O)c3cc(C)cc(C)c3o2)s1	i	0.34
O=C(OCC(=O)N1CCc2ccccc2C1)c1cc(=O)[nH]c2ccccc12	i	1.3
CC(C)=CC(=O)OCc1cc([N+](=O)[O-])cc2c1OCOC2	i	nt
COc1ccc(-n2cc(-c3ccccc3)c3c(NN4CCOCC4)ncnc32)cc1	-5.6*	-5.6
COc1cc(OC)c(N(C)S(=O)(=O)c2cccc(C(=O)OCC(=O)c3c[nH]c4ccccc34)c2)cc1Cl	i	6.3*
Oc1ccccc1CN1CCC(C(O)(c2ccccc2)c2ccccc2)CC1	i	nt
Clc1ccc(-c2c(C3=NCCCN3)nnn2-c2ccc(Cl)cc2)cc1	i	1.9
CCOc1ccc(CCNC(=O)Cc2ccc(NC3=NC4CS(=O)(=O)CC4S3)cc2)cc1OCC (stereo not drawn)	i	nt
Cc1cccc(C(=O)c2cnc3ccccc3c2-c2ccccc2)c1	-6.4*	-6.4
COc1ccccc1CNC(=O)c1ccc2c(=O)n3c(nc2c1)CCCCC3	i	0.05
COc1ccc(Cn2ccnc2SCC(=O)Nc2ccccc2OC)cc1	-6.1*	-6.1
Cn1ncc(N=Cc2c(O)ccc3ccccc23)c1C(=O)Nc1cccc(Cl)c1	i	nt
CCN1CCN(C(c2cccs2)C(C)NC(=S)NC2CCCCC2)CC1 (stereo not drawn)	i	nt
COc1cccc(NC(=O)CSc2nnc3ccc(-c4ccncc4)nn23)c1	i	0.68
CC(Oc1cccc(Cl)c1)C(=O)Nc1cc(S(=O)(=O)N2CCCCC2)ccc1N1CCOCC1 (stereo not drawn)	-7.6*	-7.6
Cc1ccc(NC(=O)CCc2ccc(C)o2)c(Br)c1	i	4.2
Cc1ccc(C(c2nnnn2C2CCCCC2)N2CCc3ccccc32)cc1 (stereo not drawn)	-5.6*	-5.6
COc1ccccc1NS(=O)(=O)c1cccc(C(=O)NCC(c2ccco2)N(C)C)c1 (stereo not drawn)	i	0.04
